Measured values reported in PubChem BioAssay (NCATS).
Records with an inconclusive call do not appear. Active and inactive are the calls of the source. Calls follow the shape of the dose curve; as a rule, active = well fitted curve in the direction sought with a large enough effect; inconclusive = small, poorly fitted or top-dose-only effect, or another doubt; inactive = no such curve, though single readings can be large; an effect the other way counts as inactive or inconclusive.

Assays:
[1] = target: Phospholipid hydroperoxide glutathione peroxidase GPX4 (Homo sapiens) (UniProt P36969); test: Primary qHTS Assay for Inhibitors of Recombinant Selenoprotein Glutathione Peroxidase 4 (GPX4) (AID 1845192); also: nearly all actives have a fitted effect of over 65% in size; as to activity change, negative = inhibition: series mostly up to about 50 µM; % is scaled to controls: 0 for no effect and ±100 for the full control effect
Summary of the method: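 GR-coupled assay: recombinant GPX4 preincubated 30 min with compound at room temperature; final 200 nM GPX4, 1 mM GSH, 0.5 mM cumene hydroperoxide, 0.5 mM NADPH, 100 nM GR, 0.01% BSA, pH 7.5 Tris. NADPH fluorescence (340/450 nm) read at 0 and 15 min.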

[2] = target: Luciferin 4-monooxygenase (Photinus pyralis) (UniProt P08659); test: Primary firefly luciferase (FLuc) qHTS assay for identification of artifact compounds. (AID 1845220); also: nearly all actives have a fitted effect of over 60% in size;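 as to activity change, negative = inhibition: series mostly up to about 54 µM; plate controls were DMSO vehicle for no effect and no enzyme for full effect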
Summary of the method: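 D-luciferin and ATP (10 uM each, final) in Tris acetate buffer pH 7.6 were incubated with compounds for 15 min at room temperature. The reaction was started with 10 nM Photinus pyralis luciferase and luminescence read after 5 min. Percent inhibition was fitted to a 4-parameter Hill equation.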

[3] = system: Nanoluciferase (engineered Oplophorus gracilirostris luciferase); test: Primary Nanoluciferase (NLuc) qHTS assay for identification of artifact compounds. (AID 1845222);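 also: series mostly up to about 54 µM; 0% = DMSO and -100% = no enzyme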
Summary of the method: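 Diluted conditioned medium from NLuc-expressing S16 cells treated with compounds for 15 min at room temperature, then Nano-Glo substrate added; luminescence read after 5 min. Percent inhibition versus no-enzyme and DMSO controls fitted to 4-parameter Hill equation.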

[4] = Primary redox qHTS assay for identification of artifact compounds. (AID 1845223);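 also: 0% = DMSO and 100% = reference compound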
Summary of the method: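 Amplex Red (25 uM) and HRP (250 mU/mL) in HBSS, with compounds for 15 min, then 250 uM DTT for 30 min, room temperature, dark. Fluorescence 525/598 nm read; normalized to DMSO and 10 uM DA3003; Hill fit.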

Sequence of Phospholipid hydroperoxide glutathione peroxidase GPX4 (Homo sapiens) (P36969 whole entry, looked up): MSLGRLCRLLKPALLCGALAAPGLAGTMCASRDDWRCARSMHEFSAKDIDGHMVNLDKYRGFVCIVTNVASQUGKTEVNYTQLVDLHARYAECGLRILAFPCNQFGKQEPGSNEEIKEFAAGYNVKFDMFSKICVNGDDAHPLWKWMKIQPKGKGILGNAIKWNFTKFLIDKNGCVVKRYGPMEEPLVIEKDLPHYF

COc1cc(C(=O)O)ccc1OC1OC(CO)C(O)C(O)C1O (stereo unspecified)
inactive: Potency [1] | Potency [2] | Potency [3] | Potency [4]

COc1cc(C2Oc3c(OC)cc(CCCO)cc3C2CO)ccc1O[C@H]1O[C@H](C)[C@@H](O)[C@H](O)[C@@H]1O (stereo partly specified)
inactive: Potency [1] | Potency [2] | Potency [3] | Potency [4]

C=C1C(OC(C)=O)CCC2(C)CC3(OC)OC(=O)C(C)=C3CC12 (stereo unspecified)
inactive: Potency [1] | Potency [2] | Potency [3] | Potency [4]

O=C(O)C1CN(Cc2ccc(-c3nc4cc(Cc5ccccc5F)ccc4s3)c(F)c2)C1
inactive: activity change, negative = inhibition [1] 8.48% [at 9.73 µM] | activity change, negative = inhibition [2] -1.19% [at 11.6 µM] | activity, negative = inhibition [3] -0.199% [at 11.6 µM] | redox activity (% of DA3003) [4] -6.07% [at 11.5 µM]

COC(=O)[C@@H](O)[C@H]1[C@@]2(C)CC3(O)[C@@H](C(=O)[C@H]2O)[C@]24O[C@]25CC(=O)O[C@@H](c2ccoc2)[C@]5(C)CCC4[C@]13C (stereo partly specified)
inactive: Potency [1] | Potency [2] | Potency [3] | Potency [4]

CC1(C)CC2C=C(C(=O)O)C3COC(=O)C(O)(CO)C23C1 (stereo unspecified)
inactive: Potency [1] | Potency [2] | Potency [3] | Potency [4]

COC(=O)Cc1cc2c(c([N+](=O)[O-])c1)N(C(=O)CC[C@H](N)C(=O)O)CC2
inactive: Potency [1] | Potency [2] | Potency [3] | Potency [4]

COc1c2c(c(C)c3c1C(=O)OC3)OC1(C)CC(O)C(C(C)(C)O)C(C)(CCC(=O)O)C1C2 (stereo unspecified)
inactive: Potency [1] | Potency [2] | Potency [3] | Potency [4]

O=C(O)c1cc(-c2c(-c3ccccc3)nn3ccccc23)n[nH]c1=O
inactive: Potency [1] | Potency [2] | Potency [3] | Potency [4]

COC(=O)c1ccccc1O[C@@H]1O[C@H](CO)[C@@H](O)[C@H](O)[C@H]1O[C@@H]1O[C@@H](C)[C@H](O)[C@@H](O)[C@H]1O
inactive: Potency [1] | Potency [2] | Potency [3] | Potency [4]

CC(C)(O)/C=C/C1=CC(=O)[C@@](C)(O)C[C@H]1O
inactive: Potency [1] | Potency [2] | Potency [3] | Potency [4]

COc1cc(/C=C/CO)cc(OC)c1O[C@@H]1O[C@H](CO[C@@H]2O[C@H](CO)[C@@H](O)[C@H](O)[C@H]2O)[C@@H](O)[C@H](O)[C@H]1O
inactive: Potency [1] | Potency [2] | Potency [3] | Potency [4]

COC(=O)C1=CO[C@@H](O[C@@H]2O[C@H](CO)[C@@H](O)[C@H](O)[C@H]2O)C2C1C(=O)C[C@H]2C (stereo partly specified)
inactive: Potency [1] | Potency [2] | Potency [3] | Potency [4]

C=C1CCC2C(C)(C)CCC[C@]2(C)[C@H]1C/C=C(\CO)C(=O)C(=O)O (stereo partly specified)
inactive: Potency [1] | Potency [2] | Potency [3] | Potency [4]
